In PubChem BioAssay AID1159580 (chemical genetic matrix, 2015):
The whole screen tested about 5,500 compounds, of which about 2,000 (36%) were called active. Not shown: some 18% with an inconclusive outcome. No stated cut-off is given here; in the data, active means normalized growth mostly below about 0.91 (no sharp cut-off); inconclusive means no clear call, values can overlap the other calls; inactive means mostly above about 0.92. Some of the results follow.

Test: chemical genetic growth profiling, strain panel (AID 1159580);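 further: tested at 20 µM; growth read once vehicle control cultures reached saturation at 30 °C; 1 = growth at the plate median or of vehicle wells; lower values mean less growth of the strain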
Conditions: S. cerevisiae deletion strains, growth OD

Measured: normalized growth

C#CCOC(=O)C1=CCCN(C)C1
inactive: locus YAL013W, strain DEP1, active compounds read low 1.01 | locus YAL040C, strain CLN3, active compounds read low 1.02 | locus YDR363W, strain ESC2, active compounds read low 0.986 | locus YER002W, strain NOP16, active compounds read low 1.03 | locus YGR078C, strain PAC10, active compounds read low 1.01 | locus YGR229C, strain SMI1, active compounds read low 1.01 | locus YMR263W, strain SAP30, active compounds read low 1 | locus YMR307W, strain GAS1, active compounds read low 0.959 | locus YNL153C, strain GIM3, active compounds read low 1.03 | locus YNL175C, strain NOP13, active compounds read low 1.01 | locus YNL197C, strain WHI3, active compounds read low 0.99 | locus YNL224C, strain SQS1, active compounds read low 0.998 | locus YNL322C, strain KRE1, active compounds read low 1 | locus YOR083W, strain WHI5 (second series), active compounds read low 1

CC(C)(N)Cc1ccccc1
inactive: locus YHR030C, strain SLT2, active compounds read low 1.02 | locus YHR079C, strain IRE1, active compounds read low 1.02 | locus YJL095W, strain BCK1, active compounds read low 1 | locus YJR066W, strain TOR1, active compounds read low 0.947 | locus YLR113W, strain HOG1, active compounds read low 0.965 | locus YNL183C, strain NPR1, active compounds read low 0.937 | locus YOR231W, strain MKK1, active compounds read low 1.01 | locus YPL256C, strain CLN2, active compounds read low 1.03
